Screens from PubChem BioAssay.
BoNT-A LC inh2: blocks Botulinum neurotoxin A light chain protease; multiplex microsphere protease substrate cleavage, flow cytometry; inhibition, % at 10 µM; 360,000 tested, 0.17% active; note: plate controls were buffer without enzyme for full effect and enzyme alone for no effect
Anthrax LF inh2: anthrax lethal factor protease inhibition; inhibition, % at 10 µM; 360,000 tested, 0.12% active; P15917; multiplex microsphere protease cleavage assay, LF; AID 588501; note: plate controls were buffer without enzyme for full effect and enzyme alone for no effect
BoNT F protease: blocks Botulinum neurotoxin F light chain protease; Multiplex microsphere protease cleavage assay, flow cytometry; inhibition, % at 10 µM; 360,000 tested, 0.22% active; AID 588497; in the data active = inhibition above about 35%, passing the limit was not always enough; inconclusive = no clear call, values can overlap the other calls; note: plate controls were buffer without enzyme for full effect and enzyme alone for no effect
Bead autofluor: compound fluorescence in toxin protease inhibitor counterscreen; compound autofluorescence counterscreen, microsphere flow cytometry; stronger effect = higher value; fluorescence intensity (concentration not given with the values); AID 624483; 360,000 tested, 3.1% active; in the data active = fluorescence intensity above about 16000; inconclusive = no clear call, values can overlap the other calls
Numbers without * were called inactive. Compounds with a hit are over-represented: about 3.5% of the library has one in this group of screens. Cut-off read from the data, not from the text of the source, unless noted: active = inhibition above about 30%; inconclusive = no clear call, values can overlap the other calls; inactive = below that.

`FC(F)(F)c1cnc(/C=C/Nc2ccccc2Cl)c(Cl)c1` gave BoNT-A LC inh2 2, Anthrax LF inh2 -1, BoNT F protease 2 and Bead autofluor 22771*.
COc1ccc(NC(=O)c2cc(C3CCCCN3S(=O)(=O)c3ccc(C#N)cc3)on2)c(C)c1 (stereo not given) was read as BoNT-A LC inh2 0, Anthrax LF inh2 0, BoNT F protease -5 and Bead autofluor 3697.
For O=C(NCc1ccc2c(c1)OCO2)c1c[nH]c2ccc(S(=O)(=O)N3CCOCC3)cc2c1=O the results were BoNT-A LC inh2 2, Anthrax LF inh2 -7, BoNT F protease 4 and Bead autofluor 21299*.
Screening O=C(CCCN1C(=O)c2ccccc2C1=O)Nc1ccc(S(=O)(=O)N2CCOCC2)cc1 returned BoNT-A LC inh2 inconclusive, Anthrax LF inh2 -5, BoNT F protease -7 and Bead autofluor 24200*.
`O=C(COC(=O)c1ccc(F)cc1F)Nc1cc(S(=O)(=O)N2CCOCC2)ccc1Cl` gave BoNT-A LC inh2 6, Anthrax LF inh2 -3, BoNT F protease 7 and Bead autofluor 5310.
CCOc1ccc(/C=C(\C(=O)O)c2ccc(S(=O)(=O)N3CCCCC3)s2)cc1OC was read as BoNT-A LC inh2 -1, Anthrax LF inh2 1, BoNT F protease -5 and Bead autofluor 3121.
O=C(Nc1ccccc1C(F)(F)F)N1CCN(C(c2ccccc2)c2ccccc2)CC1 was read as BoNT-A LC inh2 inconclusive, Anthrax LF inh2 0, BoNT F protease -9 and Bead autofluor 22149*.
CC(C)C[C@H]1CNC(=O)C(=O)N1C[C@H]1CCCN1C[C@H](CC(C)C)N1C[C@H](Cc2ccccc2)N(CCc2ccccc2)C(=O)C1=O was read as BoNT-A LC inh2 0, Anthrax LF inh2 7, BoNT F protease 1 and Bead autofluor 6705.
Screening CCOc1ccccc1NC(=S)NCc1ccco1 returned BoNT-A LC inh2 0, Anthrax LF inh2 0, BoNT F protease -1 and Bead autofluor 22578*.
O=C(NCC1CCCCC1)c1ccco1 was read as BoNT-A LC inh2 inconclusive, Anthrax LF inh2 0, BoNT F protease -4 and Bead autofluor 22013*.
Screening O=[N+]([O-])c1ccc(N2CCCCC2)c(Cl)c1N1CCCCC1 returned BoNT-A LC inh2 1, Anthrax LF inh2 2, BoNT F protease -1 and Bead autofluor 19380*.
For CCCc1[nH]n(-c2nc3ccccc3s2)c(=O)c1C=NCCN1CCOCC1 the results were BoNT-A LC inh2 inconclusive, Anthrax LF inh2 -7, BoNT F protease 27 and Bead autofluor 15365.
O=C(Nc1cccnc1)c1cc(F)c(F)cc1Cl was read as BoNT-A LC inh2 -1, Anthrax LF inh2 0, BoNT F protease -7 and Bead autofluor 4323.
Cc1ccc(/C=N/n2nnnc2N)o1 was read as BoNT-A LC inh2 0, Anthrax LF inh2 -3, BoNT F protease 0 and Bead autofluor 5678.
COc1cccc(CNc2ccc(N3CCC(C)CC3)cc2)c1OC was read as BoNT-A LC inh2 3, Anthrax LF inh2 -4, BoNT F protease -5 and Bead autofluor 19533*.
Cc1cc(C)nc(Sc2ncnc3c2oc2ccccc23)n1 was read as BoNT-A LC inh2 2, Anthrax LF inh2 0, BoNT F protease 3 and Bead autofluor 21474*.
Screening C1CCN(c2nc3nonc3nc2N2CCCCC2)CC1 returned BoNT-A LC inh2 -3, Anthrax LF inh2 -4, BoNT F protease -4 and Bead autofluor 24347*.
Screening Cc1ccc(-n2[nH]c(=O)c(-c3ccccn3)c2C)cc1 returned BoNT-A LC inh2 0, Anthrax LF inh2 -2, BoNT F protease -5 and Bead autofluor 4587.
Screening COc1cc(C(=S)N2CCCCC2)ccc1OCC(=O)N1CCCC1 returned BoNT-A LC inh2 0, Anthrax LF inh2 -5, BoNT F protease 14 and Bead autofluor 4046.
For COC(=O)C1=C(C)N(C)C(=O)NC1c1cc(Cl)cc(Cl)c1OC (stereo not given) the results were BoNT-A LC inh2 inconclusive, Anthrax LF inh2 0, BoNT F protease -5 and Bead autofluor 17435*.
For O=C(CS(=O)c1cccc(C(F)(F)F)c1)Nc1ccccc1Cl (stereo not given) the results were BoNT-A LC inh2 -2, Anthrax LF inh2 -2, BoNT F protease -1 and Bead autofluor 22990*.
For CCCCSc1nnc(-c2ccc(NC(=O)CCc3ccccc3)cc2)n1C the results were BoNT-A LC inh2 3, Anthrax LF inh2 -11, BoNT F protease 5 and Bead autofluor 20381*.
`COCCSc1nnc(NC(=O)C2CCCCC2)s1` gave BoNT-A LC inh2 -1, Anthrax LF inh2 -2, BoNT F protease -2 and Bead autofluor 17088*.
O=C1CSC(c2cccnc2)N1c1ccccc1 (stereo not given) was read as BoNT-A LC inh2 0, Anthrax LF inh2 -4, BoNT F protease -4 and Bead autofluor 5962.
Screening CC(CCC(C)OC(=O)c1ccccc1C(=O)O)OC(=O)c1ccccc1C(=O)O (stereo not given) returned BoNT-A LC inh2 -3, Anthrax LF inh2 4, BoNT F protease 15 and Bead autofluor 3882.
Screening Cc1ccc(NC(=O)CSc2nnnn2C2CCCC2)cc1S(=O)(=O)N1CCOCC1 returned BoNT-A LC inh2 2, Anthrax LF inh2 -3, BoNT F protease 3 and Bead autofluor 5267.
For Cc1cn([C@H]2C[C@H](O)[C@@H](/C=C/C(=O)NCCN3CCOCC3)O2)c(=O)[nH]c1=O the results were BoNT-A LC inh2 1, Anthrax LF inh2 -5, BoNT F protease 6 and Bead autofluor 5826.
Screening COc1ccccc1CNS(=O)(=O)c1ccc(-c2cnc(C3CC3)o2)cc1 returned BoNT-A LC inh2 0, Anthrax LF inh2 1, BoNT F protease 1 and Bead autofluor 5576.
For CCOC(=O)C1C2C=CC3(CN(c4ccccc4CC)C(=O)C13)O2 (stereo not given) the results were BoNT-A LC inh2 0, Anthrax LF inh2 -1, BoNT F protease -6 and Bead autofluor 3234.
`Cc1c(-c2ccccc2)[n+](=O)c2c(n1[O-])CCC2` gave BoNT-A LC inh2 -2, Anthrax LF inh2 -3, BoNT F protease -44 and Bead autofluor 3832.
CC(C)OCCCn1c(=NC(=O)c2ccncc2)c(C#N)cc2c(=O)n3ccccc3nc21 was read as BoNT-A LC inh2 1, Anthrax LF inh2 -4, BoNT F protease -3 and Bead autofluor 10844.
`FC(F)(F)c1nc2ncc(Cl)cc2[nH]1` gave BoNT-A LC inh2 -1, Anthrax LF inh2 0, BoNT F protease 0 and Bead autofluor 20866*.
COc1ccc(OCCSc2nnc(CCNC(=O)c3ccc(OC)cc3)n2C)cc1 was read as BoNT-A LC inh2 0, Anthrax LF inh2 4, BoNT F protease 3 and Bead autofluor 8027.
CC(=O)c1cc(NC(=O)c2cccc(C(F)(F)F)c2)c(=O)oc1/C=C/N(C)C was read as BoNT-A LC inh2 inconclusive, Anthrax LF inh2 -1, BoNT F protease -12 and Bead autofluor 23755*.
COc1cccc(NS(=O)(=O)c2ccc(NC(C)=O)cc2)c1 was read as BoNT-A LC inh2 inconclusive, Anthrax LF inh2 2, BoNT F protease 1 and Bead autofluor 23977*.
Clc1ccc(CNCCC2=CCCCC2)cc1 was read as BoNT-A LC inh2 inconclusive, Anthrax LF inh2 -2, BoNT F protease -16 and Bead autofluor 17461*.
O=C(O)CCC(=O)Nc1ccc(Oc2ncnc3cc(Cl)ccc23)nc1 was read as BoNT-A LC inh2 9, Anthrax LF inh2 inconclusive, BoNT F protease 40* and Bead autofluor 3429.
